Measurements reported in PubChem BioAssay (NCI).
This is part of a sample that, as a whole, favours compounds with a hit. Of some 79,000 tested, about 15% had one in any assay. Values without a mark were called inactive. Calls of active or inactive are those of the source. No stated cut-off is given here; in the data, active means growth inhibition above about 70%; inactive means the rest.

Assays:
[1] = NCI Yeast Anticancer Drug Screen. Data for the rad50 strain (AID 155);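 further: 0% = growth of vehicle-only cultures of the same strain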; details: S. cerevisiae rad50 strain growth inhibition; at 50.0 µM; hits give high values
Outline: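 Relative growth inhibition (compound vs vehicle) was measured in yeast with a defined repair-gene alteration.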

[2] = NCI Yeast Anticancer Drug Screen. Data for the mec2-1 strain (AID 157); details: S. cerevisiae mec2-1 strain, at 50.0 µM, hits give high values
Outline: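 Growth inhibition is read against vehicle-treated controls after compound exposure of the mec2-1 yeast strain, which is defective in DNA damage repair or cell cycle control.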

[3] = NCI Yeast Anticancer Drug Screen. Data for the sgs1 mgt1 strain (AID 161);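 further: 0% = growth of cultures given vehicle only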; details: S. cerevisiae sgs1 mgt1 strain, at 50.0 µM, hits give high values
Outline: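 Percent growth inhibition was derived by comparing compound-exposed mutant yeast with vehicle-exposed cultures. The strain carries alterations in DNA damage repair.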

[4] = NCI Yeast Anticancer Drug Screen. Data for the cln2 rad14 strain (AID 165);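 further: 0% = growth equal to vehicle treated cultures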; details: S. cerevisiae cln2 rad14 strain, at 50.0 µM, hits give high values
Outline: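 Growth inhibition, relative to vehicle-treated controls, is the read-out. The test organism is a yeast strain with defined genetic alterations, cln2 rad14.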

[5] = NCI Yeast Anticancer Drug Screen. Data for the bub3 strain (AID 167); details: S. cerevisiae bub3 mutant strain, at 50.0 µM, hits give high values
Outline: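 Screening used yeast with an engineered genetic alteration affecting cell cycle control. Compound-exposed cultures were compared with vehicle cultures, and reduced growth was taken as inhibition.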

[6] = NCI Yeast Anticancer Drug Screen. Data for the mlh1 rad18 strain (AID 175); details: S. cerevisiae mlh1 rad18 strain growth inhibition; at 50.0 µM; hits give high values
Outline: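 Cells of a genetically altered yeast strain, deficient in DNA damage repair, were treated with compound. Their growth was then compared with that of vehicle-treated cultures to give inhibition.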

Structure (SMILES) | growth inhibition [1] | growth inhibition [2] | growth inhibition [3] | growth inhibition [4] | growth inhibition [5] | growth inhibition [6]
O=P(O)(c1cc(Cl)cc(Cl)c1)c1cc(Cl)cc(Cl)c1 | 2.05% | -7.45% | 10.2% | -5.1% | -7.1% | -4.5%
CCC(=O)N1CCN(C(=O)CC)c2ccccc21 | -3% | -5.8% | -0.25% | -5.25% | 0.75% | 6.65%
CC(=O)c1cccc(NCn2nnc3ccccc32)c1 | -47.5% | -8.65% | -62.3% | -4.25% | -45.4% | -34.5%
Cc1ccccc1-c1nc(/C=C2\C(=O)C=Cc3ccccc32)c(O)o1 | -17.3% | -4.45% | -1.1% | 23.6% | -2.55% | -1.6%
CCCCCCCCCCOc1ccc(C2=C(c3ccccc3)C(=O)C(c3ccccc3)=C2c2ccccc2)cc1 | 25.3% | 10.4% | 17.4% | 14.9% | -5.3% | 3.6%
C[C@]12CC[C@@H]3c4cc(C=O)c(OCc5ccccc5)cc4CC[C@H]3[C@@H]1CCC2OCc1ccccc1 (stereo not given in full) | 12.4% | -8.15% | 0.45% | 2.9% | -2.65% | -0.95%
CCCC(=O)OCCC(C)C | 30.9% | 10.3% | 13.3% | -29.9% | -13.5% | 22.4%
O=[N+]([O-])c1cc(F)c(F)cc1F | -26.9% | 4.15% | -21.1% | -32.2% | -14.6% | 26.9%
CC(C)(C)C1CCC(C(=O)c2ccccc2)CC1 (stereo not given) | -7.75% | -4.05% | -0.75% | -45.3% | -28.6% | 1.7%
O=CNc1ccccc1Cc1ccccc1 | 13.2% | -24% | 4.5% | 7.85% | 4.25% | 1.65%
OC(CNCCc1ccccc1)COc1cccc2ccccc12 (stereo not given) | 86.2% (active) | 92% (active) | 96.9% (active) | 98.5% (active) | 88% (active) | 97.2% (active)
COc1cc(N=Nc2ccc(N)nc2N)c(OC)cc1N=Nc1ccc([N+](=O)[O-])cc1 | 12.6% | 23% | 1.8% | 21.6% | 9.4% | 27.1%
O=C(O)CCCCCCCCCCCc1ccccc1 | -30.8% | -16.8% | -19.3% | -13.2% | 5.55% | -38.5%
C/C=C1\C(=O)OC2CCN3CCC(COC(=O)C(C)(O)C(C)C1O)C23 (stereo not given) | 11.2% | -7.65% | -24.6% | -13.7% | -46.5% | -60.2%
O=C1NC2(CCN(CCCC3(c4ccc(F)cc4)OCCO3)CC2)Oc2ccccc21 | -11.6% | -35.7% | -1.15% | -11.6% | 5.8% | -55.7%
CCCCOc1c(Cl)cc(Cl)cc1-c1ccccc1 | 14.7% | 9.6% | 2.55% | -18.2% | 18.5% | 2.25%
CCCS(=O)(=O)N1CCC(C)CC1 | 5.7% | -21.1% | 5.85% | -8.65% | -8.55% | 1.6%
Cn1c(C=O)cc2c(Cl)nccc21 | -35.5% | -17.4% | -11.8% | -54.9% | -10.1% | -1.15%
CC1(CO)CSC(Nc2ccc(F)cc2)=N1 (stereo not given) | -7.4% | -11.1% | 14.8% | 14.8% | 2.4% | 3.35%
CCNCCCCNCC | 4.25% | -14.9% | -18.6% | 8.1% | -3.85% | 2.3%
